The campaign covered roughly 290,000 compounds. About 2,600 (0.9%) were called active.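 Rule for the calls: active = inhibition above the mean of all tested compounds plus 3 SD, cutoff set per screening run (cut at about 7.5% in these data); inactive = the rest.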 Shown is part of a subset that was picked to be rich in actives.
These compounds were tested on VIM-2 metallo-beta-lactamase (Pseudomonas aeruginosa) (assay: inhibition of VIM-2 nitrocefin hydrolysis – biochemical, epi-absorbance readout, Pseudomonas aeruginosa enzyme, primary screen (AID 1527;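 note: red hydrolysis product quenches plate fluorescence so inhibitors raise well fluorescence; 0% = enzyme with DMSO and 100% = DMSO without enzyme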)). Details: purified VIM-2, nitrocefin hydrolysis, epi-absorbance fluorescence; at 5.6 µM; hits give high values.

SMILES	inhibition
COc1cc2nc(N3CCN(C(=O)[C@@H]4CCCO4)CC3)nc(N)c2cc1OC	-2.29% (inactive)
CC(=O)c1c(C)n(C(C)C)c2ccc(O)cc12	-2.19% (inactive)
O=C(Cc1ccccc1[N+](=O)[O-])N1CCN(Cc2ccc3c(c2)OCO3)CC1	1.82% (inactive)
CNC(=O)O/N=C(\N)Cc1csc2ccc(Cl)cc12	-0.28% (inactive)
Cc1cc2ccccn2c1C(C[N+](=O)[O-])c1c(F)cccc1Cl (stereo not given)	0.92% (inactive)
CCOC(=O)C1(CCc2ccccc2)CCN(Cc2ccco2)CC1	-1.92% (inactive)
COCCNC(=O)CN1C2CCC1CC(O)(c1cccnc1)C2 (stereo not given)	-2.88% (inactive)
COc1ccc(-n2c(-c3ccccc3)nc3ccccc3c2=O)cc1	-3.17% (inactive)
COC(=O)COc1cc(C)cc2oc(=O)c3c(c12)CCCC3	8.38% (active)
CCN1CCN(C(=O)Cc2coc3cc(C)cc(C)c23)CC1	-5.4% (inactive)
O=C(N/N=C/c1c(O)n(C2CC2)c(=S)[nH]c1=O)c1ccccc1Cl	-1.56% (inactive)
Fc1ccc(N2CCN(Cc3ccc4c(c3)OCO4)CC2)cc1	-2.76% (inactive)
Cc1cc(=O)oc2c(C)c(OCC(=O)N3CCN(Cc4ccc5c(c4)OCO5)CC3)ccc12	41.5% (active)
CN(C)CC1CCCCC1OC(=O)c1ccc(Cl)c(Cl)c1 (stereo not given)	0.42% (inactive)
Cc1cc(OCc2cc(C(=O)O)oc2C)c2c3c(c(=O)oc2c1)CCCC3	56.6% (active)
